Data on one compound can be found in PubChem BioAssay AID2284089 (EPA ToxCast).

Activity calls are given as the source filed them. How the source made its calls: active means hit-call score of the fitted dose curve at least 0.9, where 1 is the maximum; inactive means score below 0.9.

Chain of Cytochrome P450 2C19 (Homo sapiens) (P33261 whole entry, looked up): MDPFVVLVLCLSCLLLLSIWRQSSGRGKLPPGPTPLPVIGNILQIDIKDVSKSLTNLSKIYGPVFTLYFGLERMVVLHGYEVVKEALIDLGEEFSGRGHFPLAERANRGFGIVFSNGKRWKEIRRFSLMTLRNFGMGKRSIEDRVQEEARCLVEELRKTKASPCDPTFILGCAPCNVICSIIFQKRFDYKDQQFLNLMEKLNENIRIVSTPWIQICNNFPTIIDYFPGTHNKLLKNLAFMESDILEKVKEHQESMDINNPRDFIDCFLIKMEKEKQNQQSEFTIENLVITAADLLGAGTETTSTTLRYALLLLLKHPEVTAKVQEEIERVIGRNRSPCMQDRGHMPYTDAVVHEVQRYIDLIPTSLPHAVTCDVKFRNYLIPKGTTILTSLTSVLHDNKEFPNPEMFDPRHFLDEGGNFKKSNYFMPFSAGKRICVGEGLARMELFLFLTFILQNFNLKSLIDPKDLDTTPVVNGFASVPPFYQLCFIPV

In the assay the target is Cytochrome P450 2C19 (Homo sapiens) (UniProt P33261). Briefly: ERF_FR_ADME_hCYP2C19_CEC: Eurofins (ERF) CYP450-related Enzyme Activity (ADME) Assay for CYP2C19 Inhibition Assay, CEC Subtrate. On the procedure:
ERF_FR_ADME_hCYP2C19_CEC is a biochemical, single-readout assay that uses extracted gene-proteins in a cell-free assay. Measurements were taken 0.83 hour after chemical dosing in a 96-well plate. See CYP2C19 inhibition (recombinant, CEC substrate).ERF_FR_ADME_hCYP2C19_CEC is an assay component calculated from the ERF_FR_ADME_hCYP2C19_CEC assay. It is designed to measure enzyme activity using a type of enzyme reporter as detected by fluorescence intensity of HFC with fluorimetry technology.Data from the assay component ERF_FR_ADME_hCYP2C19_CEC was analyzed at the assay endpoint, ERF_FR_ADME_hCYP2C19_CEC, in the positive analysis fitting direction relative to acetonitrile as the negative control and baseline of activity. Using a type of enzyme reporter, loss-of-signal activity can be used to understand changes in enzymatic activity as they relate to gene CYP2C19. To generalize the intended target to other relatable targets, this assay endpoint is annotated to the cyp intended target family, where the subfamily is steroidogenesis-related.
Assay is performed with 1 compound concentration(s) and each concentration tested using 2 replicate
As to `O=C(/C=C/c1ccc(O)cc1)CC(=O)/C=C/c1ccc(O)cc1`, the AC50 is 1.47 µM (active).

As usually defined, the AC50 is the midpoint of the concentration-response curve, whichever way the signal moves.
